Data on 7 compounds can be found in PubChem BioAssay.

Molecules are shown by their SMILES. Values joined by “and” are separate entries in the source; they are usually repeats but may differ in a detail not shown here. Identical values can stand only once. Active and inactive are the calls of the source.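 The calls were made as follows, unless noted: active = compound raises GLP1 secretion from the human gut endocrine cells, with no numeric limit stated; inactive = the rest.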

Experiment [1] in a line: stimulators of nuclear beta-catenin in C2C12, primary screen, imaging, WNT3A-conditioned medium, mouse C2C12, NPC library (AID 1117326; in the data active = nuclear beta-catenin stimulation mostly above about 4.2%, no sharp cut-off; inactive = mostly below about 10%). Particulars: stronger effect = higher value.
Experiment [2] can be described thus: stimulators of insulin release from INS-1E, primary screen, cell-based, 5 mM glucose, NPC library (AID 1117329;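 active = compound raises insulin release from rat beta cells at 5 mM glucose, no numeric limit stated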). The conditions noted are these: rat INS-1E insulin secretion, at 10 µM, stronger effect = higher value.
A short description of experiment [3]: glucagon-like peptide 1 release enhancers, primary assay, NCI-H716 cell line, NPC library (AID 1117341). Particulars: NCI-H716 cells, at 10 µM, stronger effect = higher value.
Experiment [4] is described as follows: growth inhibition of GSK3B-pretreated HCT116 cells – cell-based, CellTiter-Glo, 0.2 to 20 µM (AID 1117336;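 active = compounds lowering colon cancer cell viability after pretreatment blocking the GSK3B kinase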). Particulars: HCT116 viability after GSK3B inhibitor, at 20 µM, stronger effect = higher value. Background: ATP-based viability assays read luminescence as a measure of living cells.
The nature of experiment [5]: inhibition of endothelial tube formation, primary screen, imaging, VEGF stimulated, CD31 staining, tube area, NPC library (AID 1117340;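 active = compound that reduces growth-factor-driven endothelial tube area in a mixed cell culture, no cutoff stated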). The conditions noted are these: VEGF-stimulated ADSC/ECFC co-culture, at 10 µM, stronger effect = higher value.
Experiment [6] in a line: HCT116 colon cancer cell growth inhibition, primary screen, CellTiter-Glo luminescence, NPC library (AID 1117342;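 active = compounds that lower survival of HCT116 colon cancer cells in the luminescence readout, no numeric limit stated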). Particulars: at 20 µM (top of the series).
Experiment [7] is described as follows: CellTiter-Glo luminescent readout of SW480 viability loss, NPC library primary (AID 1117343;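 active = compounds that lower viability of the colon cancer cells in the luminescence readout, with no numeric limit stated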). Particulars: CellTiter-Glo luminescence; at 20 µM (top of the series).
The nature of experiment [8]: decreased DLD-1 cellular survival, CellTiter-Glo luminescent readout, NPC compound collection, primary HTS (AID 1117346;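 active = compounds that lower survival of DLD-1 colon cancer cells in the luminescence readout, no cutoff given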). Particulars: DLD-1 viability, CellTiter-Glo luminescence; at 20 µM (top of the series).
Experiment [9] concerns the target NAD(+) hydrolase SARM1 (Homo sapiens) (UniProt Q6SZW1). Briefly: SARM1 TIR NADase inhibitors, cell lysate, NAD-Glo luminescence (AID 1508614;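 active = compound whose remaining NAD level is above about 45 nM, limit read from the data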;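 also: higher remaining NAD means stronger inhibition of SARM1 NADase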). Particulars: SAM-TIR HEK293T lysate NADase, at 1 µM, stronger effect = higher value.
A short description of experiment [10]: sensitizers of A549 cells to miR-34 induction, primary screen, imaging, A549 dox-inducible miR-34, nuclei and caspase counts (AID 1347080;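 active = compounds whose cell count with miR-34 switched on is under 0.7 times the count with it off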). Particulars: A549 miR-34 inducible, Hoechst nuclei count, 48 h.
Experiment [11] in a line: survival rescue of mitochondrial mutant cells in low glucose, primary screen, MELAS cybrids, Rieske KO mouse fibroblasts, CellTiter-Glo (AID 1508586;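 active = mean z-score across replicates of 1.96 or higher in either the MELAS or the Rieske mutant cell line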;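 also: z relative to plate mean and SD of compound and empty wells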).
Experiment [12] is described as follows: hESC survival regulators, cell-based (AID 493140; call rule not given here;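 also: cells exposed to compounds for four days before counting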). Particulars: human embryonic stem cell survival screen; stronger effect = higher value.
The nature of experiment [13]: liver-stage malaria parasite growth inhibition, primary screen, cell-based, HepG2, luciferase luminescence, HepG2 viability (AID 624349; in the data active = parasite load remaining mostly below about 12%, no sharp cut-off; inactive = mostly above about 10%;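 also: 100% = mean of DMSO negative control wells on the same plate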). Particulars: P. berghei liver stage in HepG2, luciferase luminescence, concentration not given here; parasite load remaining: stronger effect = lower value; viability: measured here: HepG2 viability without parasites.
Where [14] appears, read: measured here: relative caspase fold change +Dox/-Dox.
The mark [15] stands for this setting: measured here: total cells with miR-34 induction, stronger effect = lower value.
The mark [16] stands for this setting: measured here: total cells without miR-34 induction.
Where [17] appears, read: MELAS cybrid survival, CellTiter-Glo 48 h, stronger effect = higher value.
The mark [18] stands for this setting: Rieske KO mouse fibroblast survival, CellTiter-Glo 72 h.

NAD(+) hydrolase SARM1 (Homo sapiens), sequence (Q6SZW1 whole entry, looked up): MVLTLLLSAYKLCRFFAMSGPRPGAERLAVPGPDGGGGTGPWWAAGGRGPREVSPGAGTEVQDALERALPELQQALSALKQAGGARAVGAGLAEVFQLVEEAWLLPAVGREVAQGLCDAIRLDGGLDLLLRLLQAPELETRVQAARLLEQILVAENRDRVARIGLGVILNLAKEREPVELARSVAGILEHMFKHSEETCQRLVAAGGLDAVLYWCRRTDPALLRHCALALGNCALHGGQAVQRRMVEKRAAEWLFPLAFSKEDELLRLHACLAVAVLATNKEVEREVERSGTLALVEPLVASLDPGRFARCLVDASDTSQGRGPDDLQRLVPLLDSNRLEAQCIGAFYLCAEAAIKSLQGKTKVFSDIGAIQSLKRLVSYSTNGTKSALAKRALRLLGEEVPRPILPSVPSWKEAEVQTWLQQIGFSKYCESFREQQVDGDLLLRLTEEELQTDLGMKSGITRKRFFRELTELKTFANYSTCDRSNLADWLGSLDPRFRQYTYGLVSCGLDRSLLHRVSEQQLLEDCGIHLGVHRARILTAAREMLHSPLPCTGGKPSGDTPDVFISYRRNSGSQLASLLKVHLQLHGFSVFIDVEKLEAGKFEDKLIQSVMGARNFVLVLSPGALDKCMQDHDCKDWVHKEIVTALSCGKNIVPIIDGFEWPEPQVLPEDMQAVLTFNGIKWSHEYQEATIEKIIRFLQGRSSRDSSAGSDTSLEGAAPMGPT

Take `COCC(C)N(C(=O)CCl)c1c(C)csc1C` (centres undefined): the nuclear beta-catenin stimulation in experiment [1] (at 10 µM) is 0.5% (inactive); in [1] (stimulation, at 2 µM), 2.6%. Moreover, in experiment [2], the insulin secretion stimulation is 0.7% (inactive). The GLP1 secretion stimulation in experiment [3] is -0.9% (inactive).
Consider `NCCC[C@H](N)C(=O)O`, for which the nuclear beta-catenin stimulation in [1] (at 10 µM) was 1.2% (inactive); in [1] (stimulation, at 2 µM), 1.6%. Also, in experiment [2], the insulin secretion stimulation was -2.2% (inactive). Moreover, the viability decrease in experiment [4] is -5.15% (inactive). Moreover, the tube area decrease in experiment [5] was -2.1% (inactive). The GLP1 secretion stimulation in experiment [3] is 1.4% (inactive). The inhibition of viability in experiment [6] is -35.4% (inactive). In addition, the viability decrease (inhibition) in [7] was 98.1% (active); in [8] it was 0.35% (inactive). In addition, in experiment [9], the remaining NAD was 10 nM (inactive).
On to `CCOC(=O)C=C(C)C=CC[C@@H](C)CCCC(C)C`, for which the nuclear beta-catenin stimulation in experiment [1] (at 10 µM) was 0.8% (inactive); in experiment [1] (stimulation, at 2 µM), -0.1%. Besides, in experiment [2], the insulin secretion stimulation is 1.05% (inactive). In addition, the GLP1 secretion stimulation in experiment [3] is -6.5% (inactive).
Take `CC[N+]1(CCOC(=O)C(O)(c2ccccc2)c2ccccc2)CCCCC1`: the nuclear beta-catenin stimulation in experiment [1] (at 10 µM) was -0.3% (inactive); in experiment [1] (stimulation, at 2 µM), 0.7%. The insulin secretion stimulation in experiment [2] was -0.8% (inactive). Further, the tube area decrease in [5] was 23.5% (inactive). Further, the GLP1 secretion stimulation in experiment [3] is 0.5% (inactive).
As for `CN(C)CCc1ccc(O)cc1`, the nuclear beta-catenin stimulation in [1] (at 10 µM) was -0.3% (inactive); in experiment [1] (stimulation, at 2 µM), 1.5%. In [2], the insulin secretion stimulation is -0.4% (inactive). Besides, in experiment [4], the viability decrease was 1.5% (inactive). In experiment [5], the tube area decrease is 4.1% (inactive). Moreover, in [3], the GLP1 secretion stimulation is 1.1% (inactive). For the same compound, the inhibition of viability in experiment [6] was 4.7% (inactive). For the same compound, the viability decrease (inhibition) in [7] was 1.9% (inactive); in experiment [8], -0.4% (inactive). Moreover, the fold change was 0.908 (inactive) in experiment [10] (stronger effect = lower value, cell number ratio, induced over uninduced) and 0.849 in [10] (setting [14]). For the same compound, the cell count in [10] (setting [15]) came out at 9070; in [10] (setting [16]) it was 9990. In addition, the z-score is -0.277 (inactive) in experiment [11] (setting [17]) and 0.765 in experiment [11] (setting [18]).
With `O=S(=O)(O)c1cc(O)ccc1O`, the survival in experiment [12] was 4.5 (inactive). Moreover, the parasite load remaining in experiment [13] was 113% (inactive). Further, the viability (commonly a read-out of living cells in per cent, often relative to untreated cells) in [13] turned out to be 69.3%. Moreover, the nuclear beta-catenin stimulation in experiment [1] (at 10 µM) is 0.1% (inactive); in experiment [1] (stimulation, at 2 µM) it was 2.5%. In addition, the insulin secretion stimulation in [2] is 3.2% (inactive). Besides, in [4], the viability decrease is -0.4% (inactive). Moreover, the tube area decrease in [5] was 3% (inactive). Besides, the GLP1 secretion stimulation in [3] is -3% (inactive). Besides, in experiment [6], the inhibition of viability is 2.4% (inactive). Besides, the results for the viability decrease (inhibition) in [7] and in experiment [8] were 19.4% (inactive) and 10.6% (inactive), respectively. For the same compound, the fold change was 0.958 (inactive) and 1.35 (inactive) in experiment [10] (stronger effect = lower value); 0.623 and 0.929 in experiment [10] (setting [14]). Moreover, the cell count was 8960 and 8580 in experiment [10] (setting [15]); 9360 and 6370 in experiment [10] (setting [16]). For the same compound, the z-score in experiment [11] (setting [17]) was -0.259 (inactive) and 0.566 (inactive); in experiment [11] (setting [18]) it was -0.197 and 0.515.
In the case of `CC(=O)OCC1=C(C(=O)O)N2C(=O)[C@@H](N)[C@H]2SC1`, in experiment [12], the survival was 9.33 (inactive). The parasite load remaining in [13] was 107% (inactive) and 94.3% (inactive). The viability in experiment [13] was 91.6% and 74.9%. Further, the nuclear beta-catenin stimulation in [1] (at 10 µM) is -0.8% (inactive); in [1] (stimulation, at 2 µM), 0.2%. In addition, in experiment [2], the insulin secretion stimulation is -2.9% (inactive). In addition, the viability decrease in experiment [4] was 27.2% (inactive). Further, the tube area decrease in experiment [5] is 10.2% (inactive). Further, the GLP1 secretion stimulation in [3] was 1.9% (inactive). For the same compound, the inhibition of viability in experiment [6] is -5.2% (inactive). Also, the viability decrease (inhibition) in experiment [7] was 82.6% (active); in [8] it was 29.3% (inactive). The fold change in experiment [10] (stronger effect = lower value) was 0.918 (inactive); in experiment [10] (setting [14]), 1.55. The values for the cell count in experiment [10] (setting [15]) and in [10] (setting [16]) were 8570 and 9340, respectively. Also, the figures for the z-score in experiment [11] (setting [17]) and in [11] (setting [18]) were 0.366 (inactive) and -0.158, respectively.
